# Legend:
# Test in all cases: DAPPL (digital affinity profiling via proximity ligation, sequencing); 10 mM Tris-HCl pH 7.5, 50 mM NaCl, 1 mM DTT, 4% glycerol, room temperature, 30 min; GST-TFs on glutathione beads, 16-mer random dsDNA library, 0.1% formaldehyde crosslink after washing; high values mean tight binding
# FEV = molecular target: T1, FEV (Homo sapiens, UniProt Q99581 1-238); details: protein: recombinant; tags: N-terminal GST; dsDNA, one strand shown
# T1 sequence: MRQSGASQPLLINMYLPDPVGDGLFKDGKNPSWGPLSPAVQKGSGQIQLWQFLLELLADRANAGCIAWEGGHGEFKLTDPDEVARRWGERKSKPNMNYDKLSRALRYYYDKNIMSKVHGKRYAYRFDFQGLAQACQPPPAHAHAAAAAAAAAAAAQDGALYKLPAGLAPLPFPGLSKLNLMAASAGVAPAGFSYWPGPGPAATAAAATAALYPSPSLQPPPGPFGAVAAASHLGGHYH
# Outline: (§1)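 In yeast, human transcription factors were expressed with a GST fusion, then pulled down on glutathione beads and given DNA barcodes. Pooled with a tag-only sample, they were exposed to 200 nmole of a 16-mer random double-stranded DNA library (Tris/NaCl/DTT/glycerol buffer, room temperature, 30 min), washed, crosslinked with 0.1% formaldehyde, proximity-ligated using BsaI/T4 ligase for 1 h at 37 °C, PCR-amplified and read on an Illumina NextSeq500. Each hexamer's frequency of reads for a factor, divided by the matching frequency for the tag-only sample, gives the binding signal.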
# ETV5 = ETV5 (Homo sapiens, UniProt P41161 1-510); details: protein: recombinant; tags: N-terminal GST; dsDNA, one strand shown
# ETV5, sequence (P41161 whole entry): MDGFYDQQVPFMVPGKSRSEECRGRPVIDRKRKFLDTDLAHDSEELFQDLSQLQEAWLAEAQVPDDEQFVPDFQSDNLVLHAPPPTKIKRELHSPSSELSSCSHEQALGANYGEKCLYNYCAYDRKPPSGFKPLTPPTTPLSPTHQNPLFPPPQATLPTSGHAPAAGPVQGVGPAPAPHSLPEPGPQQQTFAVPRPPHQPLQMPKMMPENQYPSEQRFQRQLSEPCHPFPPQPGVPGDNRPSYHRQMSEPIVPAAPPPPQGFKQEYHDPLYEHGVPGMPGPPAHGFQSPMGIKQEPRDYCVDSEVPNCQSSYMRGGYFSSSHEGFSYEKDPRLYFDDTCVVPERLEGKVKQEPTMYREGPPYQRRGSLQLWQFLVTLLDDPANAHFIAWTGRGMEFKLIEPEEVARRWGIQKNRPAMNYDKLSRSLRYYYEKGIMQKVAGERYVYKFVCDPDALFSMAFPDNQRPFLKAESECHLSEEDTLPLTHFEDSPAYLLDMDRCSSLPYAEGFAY
# Outline: as §1
# HSF1 = HSF1 (Homo sapiens, UniProt Q00613 1-529); details: protein: recombinant; tags: N-terminal GST; chain copies: 3; dsDNA, one strand shown
# HSF1, sequence (Q00613 whole entry): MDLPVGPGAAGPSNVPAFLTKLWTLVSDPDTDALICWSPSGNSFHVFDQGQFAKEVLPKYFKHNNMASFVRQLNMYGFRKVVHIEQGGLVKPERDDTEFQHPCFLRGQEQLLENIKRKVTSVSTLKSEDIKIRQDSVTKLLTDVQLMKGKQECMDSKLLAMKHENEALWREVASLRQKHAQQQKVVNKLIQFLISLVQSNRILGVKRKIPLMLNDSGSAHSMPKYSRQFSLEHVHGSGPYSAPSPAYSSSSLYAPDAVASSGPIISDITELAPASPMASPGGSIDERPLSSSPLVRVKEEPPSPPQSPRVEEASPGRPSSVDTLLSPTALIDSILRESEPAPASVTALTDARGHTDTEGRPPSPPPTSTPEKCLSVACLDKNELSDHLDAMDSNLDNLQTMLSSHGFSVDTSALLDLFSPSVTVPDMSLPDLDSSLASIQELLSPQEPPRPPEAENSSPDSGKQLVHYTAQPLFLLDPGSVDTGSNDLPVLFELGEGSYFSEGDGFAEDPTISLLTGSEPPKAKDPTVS
# Outline: as §1
# SPIC = molecular target: T2, SPIC (Homo sapiens, UniProt Q8N5J4 1-248); details: protein: recombinant; tags: N-terminal GST; dsDNA, one strand shown
# T2 sequence: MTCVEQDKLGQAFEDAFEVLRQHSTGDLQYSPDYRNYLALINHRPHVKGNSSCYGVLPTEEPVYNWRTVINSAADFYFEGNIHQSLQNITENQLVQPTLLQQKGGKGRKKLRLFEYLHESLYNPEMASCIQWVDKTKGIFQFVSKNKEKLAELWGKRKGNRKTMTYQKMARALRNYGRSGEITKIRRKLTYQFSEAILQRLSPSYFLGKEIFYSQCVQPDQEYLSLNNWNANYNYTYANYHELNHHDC
# Outline: as §1
# ELF4 = ELF4 (Homo sapiens, UniProt Q99607 1-663); details: protein: recombinant; tags: N-terminal GST; dsDNA, one strand shown
# ELF4, sequence (Q99607 whole entry): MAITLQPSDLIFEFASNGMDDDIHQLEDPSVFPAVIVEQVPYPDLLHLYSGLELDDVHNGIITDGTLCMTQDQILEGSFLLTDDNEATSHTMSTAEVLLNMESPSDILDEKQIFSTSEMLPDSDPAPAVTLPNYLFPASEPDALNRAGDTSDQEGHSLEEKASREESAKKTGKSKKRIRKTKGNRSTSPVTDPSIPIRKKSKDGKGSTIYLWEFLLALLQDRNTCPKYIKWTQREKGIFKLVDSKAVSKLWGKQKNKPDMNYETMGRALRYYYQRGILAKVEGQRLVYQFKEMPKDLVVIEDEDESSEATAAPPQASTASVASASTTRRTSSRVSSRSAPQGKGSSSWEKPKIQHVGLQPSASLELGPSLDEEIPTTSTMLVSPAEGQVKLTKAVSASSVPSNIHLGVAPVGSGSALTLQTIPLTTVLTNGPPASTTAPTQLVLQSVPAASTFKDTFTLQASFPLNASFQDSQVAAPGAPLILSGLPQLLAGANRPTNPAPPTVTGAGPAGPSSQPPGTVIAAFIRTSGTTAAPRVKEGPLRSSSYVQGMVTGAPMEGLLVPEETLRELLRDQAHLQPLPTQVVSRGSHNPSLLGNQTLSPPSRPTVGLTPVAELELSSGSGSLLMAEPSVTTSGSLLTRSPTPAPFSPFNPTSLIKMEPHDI
# Outline: as §1
# ELK4 = molecular target: T3, ELK4 (Homo sapiens, UniProt P28324-2 1-405); details: protein: recombinant; tags: N-terminal GST; dsDNA, one strand shown
# T3 sequence: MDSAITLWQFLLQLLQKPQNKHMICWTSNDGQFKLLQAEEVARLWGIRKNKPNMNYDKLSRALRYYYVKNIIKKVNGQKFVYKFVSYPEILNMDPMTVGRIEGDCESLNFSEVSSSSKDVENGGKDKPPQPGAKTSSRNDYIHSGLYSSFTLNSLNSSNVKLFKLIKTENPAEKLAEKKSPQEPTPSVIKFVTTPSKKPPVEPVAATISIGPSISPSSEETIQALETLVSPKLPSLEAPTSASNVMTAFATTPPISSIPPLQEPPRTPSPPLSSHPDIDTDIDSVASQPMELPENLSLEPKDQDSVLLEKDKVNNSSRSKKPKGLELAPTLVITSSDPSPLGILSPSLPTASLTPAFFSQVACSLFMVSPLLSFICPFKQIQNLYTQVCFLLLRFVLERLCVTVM
# Outline: as §1
# ETV2 = molecular target: T4, ETV2 (Homo sapiens, UniProt O00321 1-342); details: protein: recombinant; tags: N-terminal GST; dsDNA, one strand shown
# T4 sequence: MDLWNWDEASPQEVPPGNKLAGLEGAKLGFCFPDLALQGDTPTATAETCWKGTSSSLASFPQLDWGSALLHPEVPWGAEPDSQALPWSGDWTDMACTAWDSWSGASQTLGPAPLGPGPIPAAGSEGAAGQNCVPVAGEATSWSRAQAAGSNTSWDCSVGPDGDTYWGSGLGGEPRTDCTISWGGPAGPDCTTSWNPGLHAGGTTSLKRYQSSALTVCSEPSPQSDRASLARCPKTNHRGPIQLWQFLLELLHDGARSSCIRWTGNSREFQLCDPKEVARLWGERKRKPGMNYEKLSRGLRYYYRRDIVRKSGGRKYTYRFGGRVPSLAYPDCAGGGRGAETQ
# Outline: as §1
# ELF3 = molecular target: T5, ELF3 (Homo sapiens, UniProt P78545 1-371); details: protein: recombinant; tags: N-terminal GST; dsDNA, one strand shown
# T5 sequence: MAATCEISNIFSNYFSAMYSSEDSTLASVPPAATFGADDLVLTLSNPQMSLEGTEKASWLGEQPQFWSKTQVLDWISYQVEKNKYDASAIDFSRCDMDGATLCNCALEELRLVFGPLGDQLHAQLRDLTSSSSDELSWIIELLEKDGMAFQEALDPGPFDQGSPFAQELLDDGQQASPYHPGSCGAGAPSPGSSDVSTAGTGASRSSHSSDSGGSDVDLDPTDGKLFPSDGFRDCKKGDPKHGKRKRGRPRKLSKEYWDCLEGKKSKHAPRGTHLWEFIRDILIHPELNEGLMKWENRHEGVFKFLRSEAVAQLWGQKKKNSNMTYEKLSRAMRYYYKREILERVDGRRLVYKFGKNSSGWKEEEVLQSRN
# Outline: as §1
# CRX = CRX (Homo sapiens, UniProt O43186 1-299); details: protein: recombinant; tags: N-terminal GST; dsDNA, one strand shown
# CRX, sequence (O43186 whole entry): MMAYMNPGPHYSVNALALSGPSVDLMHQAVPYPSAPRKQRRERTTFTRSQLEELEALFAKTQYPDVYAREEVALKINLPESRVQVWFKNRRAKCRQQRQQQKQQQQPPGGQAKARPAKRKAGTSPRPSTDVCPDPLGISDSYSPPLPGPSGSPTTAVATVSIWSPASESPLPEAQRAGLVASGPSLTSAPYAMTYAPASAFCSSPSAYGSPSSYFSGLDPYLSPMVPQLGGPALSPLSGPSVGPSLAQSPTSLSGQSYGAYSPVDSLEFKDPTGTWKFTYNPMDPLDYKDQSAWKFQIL
# Outline: as §1
# ETV1 = ETV1 (Homo sapiens, UniProt P50549 1-477); details: protein: recombinant; tags: N-terminal GST; dsDNA, one strand shown
# ETV1, sequence (P50549 whole entry): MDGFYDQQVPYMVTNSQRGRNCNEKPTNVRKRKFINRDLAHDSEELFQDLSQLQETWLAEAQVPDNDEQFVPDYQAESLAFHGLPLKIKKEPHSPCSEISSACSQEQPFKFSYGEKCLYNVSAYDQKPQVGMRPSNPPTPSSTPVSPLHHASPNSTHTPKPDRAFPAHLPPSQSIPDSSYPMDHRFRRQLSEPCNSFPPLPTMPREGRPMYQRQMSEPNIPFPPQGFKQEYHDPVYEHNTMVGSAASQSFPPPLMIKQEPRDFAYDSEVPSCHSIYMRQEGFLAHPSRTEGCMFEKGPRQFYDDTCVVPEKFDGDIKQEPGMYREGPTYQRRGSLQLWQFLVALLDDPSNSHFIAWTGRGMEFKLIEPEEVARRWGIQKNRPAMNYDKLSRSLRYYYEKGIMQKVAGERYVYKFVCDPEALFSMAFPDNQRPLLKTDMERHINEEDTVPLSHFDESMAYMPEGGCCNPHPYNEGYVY
# Outline: as §1
# ERF = molecular target: T6, ERF (Homo sapiens, UniProt P50548 1-548); details: protein: recombinant; tags: N-terminal GST; dsDNA, one strand shown
# T6 sequence: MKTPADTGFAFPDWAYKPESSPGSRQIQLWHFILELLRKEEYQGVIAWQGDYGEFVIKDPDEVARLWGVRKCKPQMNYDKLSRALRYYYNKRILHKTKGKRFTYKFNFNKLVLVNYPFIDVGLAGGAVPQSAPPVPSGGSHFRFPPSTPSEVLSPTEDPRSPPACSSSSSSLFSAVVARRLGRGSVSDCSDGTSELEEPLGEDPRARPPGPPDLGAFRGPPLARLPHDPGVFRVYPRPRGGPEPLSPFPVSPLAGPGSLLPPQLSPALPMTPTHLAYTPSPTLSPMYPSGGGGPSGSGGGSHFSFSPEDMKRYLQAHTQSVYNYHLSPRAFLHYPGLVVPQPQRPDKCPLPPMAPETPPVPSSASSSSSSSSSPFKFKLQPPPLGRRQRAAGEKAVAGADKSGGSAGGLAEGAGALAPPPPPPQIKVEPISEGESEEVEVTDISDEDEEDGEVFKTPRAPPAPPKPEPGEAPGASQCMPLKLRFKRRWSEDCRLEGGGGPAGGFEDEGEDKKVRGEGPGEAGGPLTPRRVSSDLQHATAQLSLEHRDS
# Outline: as §1
# ETV3L = molecular target: T7, ETV3L (Homo sapiens, UniProt Q6ZN32 1-361); details: protein: recombinant; tags: N-terminal GST; dsDNA, one strand shown
# T7 sequence: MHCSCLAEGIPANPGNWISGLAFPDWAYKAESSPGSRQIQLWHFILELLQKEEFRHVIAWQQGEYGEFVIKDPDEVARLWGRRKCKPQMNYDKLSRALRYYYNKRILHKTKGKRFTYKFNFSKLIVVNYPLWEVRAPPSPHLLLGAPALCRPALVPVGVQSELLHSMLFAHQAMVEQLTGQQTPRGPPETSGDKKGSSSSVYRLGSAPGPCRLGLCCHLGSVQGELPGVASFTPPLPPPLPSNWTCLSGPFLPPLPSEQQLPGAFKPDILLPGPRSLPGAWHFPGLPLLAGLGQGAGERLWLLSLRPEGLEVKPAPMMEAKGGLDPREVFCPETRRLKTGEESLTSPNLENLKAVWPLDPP
# Outline: as §1
# ETS2 = molecular target: T8, ETS2 (Homo sapiens, UniProt P15036 1-469); details: protein: recombinant; tags: N-terminal GST; dsDNA, one strand shown
# T8 sequence: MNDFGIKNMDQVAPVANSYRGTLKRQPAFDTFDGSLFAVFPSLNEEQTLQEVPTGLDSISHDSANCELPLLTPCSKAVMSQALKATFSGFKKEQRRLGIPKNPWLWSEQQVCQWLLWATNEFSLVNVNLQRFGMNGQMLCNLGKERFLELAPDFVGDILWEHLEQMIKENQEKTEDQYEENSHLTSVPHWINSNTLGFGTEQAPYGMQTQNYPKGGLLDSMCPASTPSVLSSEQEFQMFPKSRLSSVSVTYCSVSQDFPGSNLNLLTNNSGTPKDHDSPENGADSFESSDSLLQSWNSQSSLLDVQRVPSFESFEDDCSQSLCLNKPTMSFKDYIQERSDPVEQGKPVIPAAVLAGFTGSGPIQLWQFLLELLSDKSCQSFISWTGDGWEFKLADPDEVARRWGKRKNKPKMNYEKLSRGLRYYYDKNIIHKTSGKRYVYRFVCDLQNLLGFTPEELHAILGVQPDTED
# Outline: as §1
# SPDEF = molecular target: T9, SPDEF (Homo sapiens, UniProt O95238 1-335); details: protein: recombinant; tags: N-terminal GST; dsDNA, one strand shown
# T9 sequence: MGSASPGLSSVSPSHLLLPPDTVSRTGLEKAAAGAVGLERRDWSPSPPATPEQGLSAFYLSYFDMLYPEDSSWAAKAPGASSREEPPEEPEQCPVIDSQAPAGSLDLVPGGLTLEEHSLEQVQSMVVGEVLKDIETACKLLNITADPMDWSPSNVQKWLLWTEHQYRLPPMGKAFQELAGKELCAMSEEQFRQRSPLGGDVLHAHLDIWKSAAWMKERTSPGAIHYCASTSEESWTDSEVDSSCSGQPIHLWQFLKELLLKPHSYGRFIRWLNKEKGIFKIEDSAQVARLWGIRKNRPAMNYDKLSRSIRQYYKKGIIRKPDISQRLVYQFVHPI
# Outline: as §1
# ETV7 = molecular target: T10, ETV7 (Homo sapiens, UniProt Q9Y603 1-341); details: protein: recombinant; tags: N-terminal GST; dsDNA, one strand shown
# T10 sequence: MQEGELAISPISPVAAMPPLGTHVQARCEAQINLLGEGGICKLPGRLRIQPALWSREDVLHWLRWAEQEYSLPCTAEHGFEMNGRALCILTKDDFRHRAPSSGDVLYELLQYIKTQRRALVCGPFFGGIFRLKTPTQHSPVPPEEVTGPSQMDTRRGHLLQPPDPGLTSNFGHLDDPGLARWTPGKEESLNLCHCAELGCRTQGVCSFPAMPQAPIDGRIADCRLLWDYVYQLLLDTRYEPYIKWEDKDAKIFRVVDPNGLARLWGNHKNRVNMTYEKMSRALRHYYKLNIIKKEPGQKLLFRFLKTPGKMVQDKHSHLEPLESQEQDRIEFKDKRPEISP
# Outline: as §1
# ELF5 = molecular target: T11, ELF5 (Homo sapiens, UniProt Q9UKW6-2 1-255); details: protein: recombinant; tags: N-terminal GST; dsDNA, one strand shown
# T11 sequence: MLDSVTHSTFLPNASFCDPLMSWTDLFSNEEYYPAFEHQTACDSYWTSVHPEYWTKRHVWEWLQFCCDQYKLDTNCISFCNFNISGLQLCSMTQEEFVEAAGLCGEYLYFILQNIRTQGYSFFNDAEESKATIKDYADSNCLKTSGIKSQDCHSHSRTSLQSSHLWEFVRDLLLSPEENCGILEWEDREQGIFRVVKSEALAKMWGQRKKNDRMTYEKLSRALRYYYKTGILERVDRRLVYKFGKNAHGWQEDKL
# Outline: as §1
# ETV3 = molecular target: T12, ETV3 (Homo sapiens, UniProt P41162-2 1-143); details: protein: recombinant; tags: N-terminal GST; dsDNA, one strand shown
# T12 sequence: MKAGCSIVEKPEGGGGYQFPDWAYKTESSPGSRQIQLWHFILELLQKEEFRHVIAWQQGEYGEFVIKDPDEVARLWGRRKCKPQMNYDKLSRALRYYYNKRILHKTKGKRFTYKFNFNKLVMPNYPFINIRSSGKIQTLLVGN
# Outline: as §1
# ETV6 = ETV6 (Homo sapiens, UniProt P41212 1-452); details: protein: recombinant; tags: N-terminal GST; dsDNA, one strand shown
# ETV6, sequence (P41212 whole entry): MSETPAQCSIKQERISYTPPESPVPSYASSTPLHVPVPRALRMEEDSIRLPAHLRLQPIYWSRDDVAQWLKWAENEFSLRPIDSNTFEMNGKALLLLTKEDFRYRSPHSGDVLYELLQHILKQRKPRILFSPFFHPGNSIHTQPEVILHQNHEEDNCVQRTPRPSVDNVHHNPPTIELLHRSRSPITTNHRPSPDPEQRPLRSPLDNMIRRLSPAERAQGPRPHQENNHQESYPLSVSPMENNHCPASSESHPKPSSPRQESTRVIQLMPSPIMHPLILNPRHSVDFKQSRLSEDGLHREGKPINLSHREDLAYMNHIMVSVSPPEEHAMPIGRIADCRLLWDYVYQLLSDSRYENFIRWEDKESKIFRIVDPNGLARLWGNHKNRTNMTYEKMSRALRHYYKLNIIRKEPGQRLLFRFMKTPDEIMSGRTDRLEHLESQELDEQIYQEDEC
# Outline: as §1
sequence,measurement,setting,value
CCGCTA,binding signal,FEV,"1.33 fold enrichment (6-mer frequency, TF over GST control)"
same,binding signal,ETV5,"1.23 fold enrichment (6-mer frequency, TF over GST control)"
same,binding signal,HSF1,"1.17 fold enrichment (6-mer frequency, TF over GST control)"
same,binding signal,SPIC,"1.44 fold enrichment (6-mer frequency, TF over GST control)"
same,binding signal,ELF4,"1.33 fold enrichment (6-mer frequency, TF over GST control)"
same,binding signal,ELK4,"1.3 fold enrichment (6-mer frequency, TF over GST control)"
same,binding signal,ETV2,"1.37 fold enrichment (6-mer frequency, TF over GST control)"
same,binding signal,ELF3,"1.38 fold enrichment (6-mer frequency, TF over GST control)"
same,binding signal,CRX,"1.28 fold enrichment (6-mer frequency, TF over GST control)"
same,binding signal,ETV1,"1.36 fold enrichment (6-mer frequency, TF over GST control)"
same,binding signal,ERF,"1.38 fold enrichment (6-mer frequency, TF over GST control)"
same,binding signal,ETV3L,"1.27 fold enrichment (6-mer frequency, TF over GST control)"
same,binding signal,ETS2,"1.32 fold enrichment (6-mer frequency, TF over GST control)"
same,binding signal,SPDEF,"1.38 fold enrichment (6-mer frequency, TF over GST control)"
same,binding signal,ETV7,"1.36 fold enrichment (6-mer frequency, TF over GST control)"
same,binding signal,ELF5,"1.41 fold enrichment (6-mer frequency, TF over GST control)"
same,binding signal,ETV3,"1.34 fold enrichment (6-mer frequency, TF over GST control)"
same,binding signal,ETV6,"1.4 fold enrichment (6-mer frequency, TF over GST control)"
